System: Vero E6 infected with SARS-CoV-2
Experiment: inhibition of SARS-CoV-2 cytopathic effect; higher = more antiviral protection, active = above 15
Conditions: 48 h

Measured: inhibition of SARS-CoV-2 cytopathic effect

C=C1/C(=C\C=C2/CCC[C@]3(C)[C@@H]([C@H](C)/C=C/[C@@H](O)C4CC4)CC[C@@H]23)C[C@@H](O)C[C@@H]1O [calcipotriol]
inactive: 1 nM -0.16% | 8.33 nM 1.94% | 100 nM -0.66% | 833.33 nM 0.91% | 10000 nM 3.83%

Cc1cc(C)c(CNC(=O)c2cc(-c3ccc(CN4CCOCC4)cc3)cc3c2cnn3C2CCCC2)c(=O)[nH]1
inactive: 1 nM -0.23% | 8.33 nM 1.2% | 100 nM 1.14% | 833.33 nM -1.29% | 10000 nM -1.46%

CCCCOc1nc(N)c2c(n1)N(Cc1cccc(CN3CCCC3)c1)CC(=O)N2
inactive: 1 nM 0.32% | 8.33 nM 2.16% | 100 nM 0.03% | 833.33 nM 2.02% | 10000 nM 1.92%

CCCCN1CCC(CNC(=O)c2c3n(c4ccccc24)CCCO3)CC1 [piboserod]
inactive: 1 nM -0.67% | 8.33 nM 1.75% | 100 nM 0.6% | 833.33 nM -0.97% | 10000 nM 1.25%

c1ccc2c(c1)[I+]c1ccccc1-2 [diphenyleneiodonium]
inactive: 1 nM 0.63% | 8.33 nM 1.31% | 100 nM -0.64% | 833.33 nM -1.09% | 10000 nM 0.37%

CN(C)[C@@H]1C(O)=C(C(N)=O)C(=O)[C@@]2(O)C(O)=C3C(=O)c4c(O)ccc(Cl)c4[C@@](C)(O)[C@H]3C[C@@H]12
inactive: 1 nM 0.81% | 8.33 nM 3.66% | 100 nM 0.73% | 833.33 nM 1.21% | 10000 nM -0.28%

COc1cccc(NC(=O)/C=C/c2ccc(Cl)cc2)c1
inactive: 1 nM -1.02% | 8.33 nM -1.96% | 100 nM -1% | 833.33 nM -0.56% | 10000 nM -4.87%

CSc1ccccc1Nc1nc(N2CCNCC2)nc2c(NCC3CC3)ncnc12
inactive: 1 nM 1.44% | 8.33 nM 1.6% | 100 nM 1.17% | 833.33 nM 0.92% | 10000 nM -33.2%

O=C1c2cccc(O)c2C(=O)c2c(O)cccc21 [dantron]
inactive: 1 nM -2.75% | 8.33 nM -3.39% | 100 nM -1.6% | 833.33 nM -0.79% | 10000 nM 0.11%

Reference: the supplement of paper PMC13380429
